Results from PubChem BioAssay AID376 (PDSP, 2006).
Screen size: about 2,000 compounds; about 250 (12%) were called active. Only a selection was taken, and actives are over-represented in it overall. Unmarked numbers belong to inactive results. Rule as the data show it: active = hERG blockade below about -20% or above about 20%; inactive = in between.

target: Voltage-gated inwardly rectifying potassium channel KCNH2 (Homo sapiens) (UniProt Q12809); assay: KCNH2 potassium channel function modulators, cell-based (AID 376); conditions: hERG-expressing cells, channel activity single-concentration screen; concentration not given here;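 also: 0% = buffer alone and 100% = reference blocker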
Sequence (Q12809 whole entry, looked up): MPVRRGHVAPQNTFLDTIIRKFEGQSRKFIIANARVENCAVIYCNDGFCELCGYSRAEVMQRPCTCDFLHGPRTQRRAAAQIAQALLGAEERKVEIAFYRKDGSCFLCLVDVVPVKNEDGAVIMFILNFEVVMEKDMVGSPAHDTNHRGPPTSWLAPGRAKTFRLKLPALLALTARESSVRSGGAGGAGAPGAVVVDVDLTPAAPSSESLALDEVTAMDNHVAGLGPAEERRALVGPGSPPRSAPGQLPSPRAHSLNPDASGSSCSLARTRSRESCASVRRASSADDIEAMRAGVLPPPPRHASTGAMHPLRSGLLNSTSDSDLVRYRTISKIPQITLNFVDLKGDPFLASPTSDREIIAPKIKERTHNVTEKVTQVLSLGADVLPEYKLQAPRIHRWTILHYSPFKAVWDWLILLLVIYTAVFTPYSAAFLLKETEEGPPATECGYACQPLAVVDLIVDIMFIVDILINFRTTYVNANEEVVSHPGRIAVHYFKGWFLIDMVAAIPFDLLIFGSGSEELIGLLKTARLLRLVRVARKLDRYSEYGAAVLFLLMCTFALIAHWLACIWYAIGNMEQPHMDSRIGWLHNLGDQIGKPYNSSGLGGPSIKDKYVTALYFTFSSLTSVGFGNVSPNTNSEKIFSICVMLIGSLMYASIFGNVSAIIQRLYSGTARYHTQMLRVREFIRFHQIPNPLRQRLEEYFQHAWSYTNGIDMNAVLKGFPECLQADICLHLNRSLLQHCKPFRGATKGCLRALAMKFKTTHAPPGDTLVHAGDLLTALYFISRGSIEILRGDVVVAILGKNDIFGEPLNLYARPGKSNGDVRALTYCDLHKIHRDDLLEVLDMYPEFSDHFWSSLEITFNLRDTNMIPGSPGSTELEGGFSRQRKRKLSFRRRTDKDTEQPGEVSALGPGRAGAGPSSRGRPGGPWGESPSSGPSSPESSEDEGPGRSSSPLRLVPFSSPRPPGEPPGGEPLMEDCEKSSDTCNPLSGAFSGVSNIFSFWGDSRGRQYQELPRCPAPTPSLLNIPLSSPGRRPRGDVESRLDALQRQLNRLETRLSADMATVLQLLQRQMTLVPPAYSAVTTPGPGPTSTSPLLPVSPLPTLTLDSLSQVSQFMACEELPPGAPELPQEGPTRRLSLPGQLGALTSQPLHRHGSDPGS

SMILES	hERG blockade
NCCCN1CCN(c2ccccc2)CC1	-0.441%
CC1C(C)N1CC(O)Cn1ccnc1[N+](=O)[O-] (configuration not stated)	8.14%
Cc1c(C(C)C2NCC(C)CC2O)ccc2c1CC1C2CC=C2CC(O)CCC21C (configuration not stated)	75.5% (active)
O=C(O)C(Br)C(Br)C(=O)O (configuration not stated)	10.9%
O=c1[nH]c2ccccc2n1CCCN1CCC(n2c(=O)[nH]c3cc(Cl)ccc32)CC1	67.7% (active)
COc1ccc(CC(N)c2ccc(OC)cc2)cc1 (configuration not stated)	16.9%
CC(C)CC(=O)CC(O)C(Cl)(Cl)Cl (configuration not stated)	-17%
NCC(O)CSP(=O)(O)O (configuration not stated)	-13.3%
O=[As](O)(O)c1ccc(N=Nc2ccc(O)cc2)cc1	-7.36%
CC12CN(CC[N+](C)(C)C)CC1(C)C1CCC2O1 (configuration not stated)	-0.461%
Cc1ncc([N+](=O)[O-])n1CCN=[N+]=[N-]	-3.49%
CCC1=C(CC2NCCc3cc(OC)c(OC)cc32)CC2c3ccccc3CCN2C1 (configuration not stated)	46% (active)
Cc1ccc(O)cc1 (tested in a mixture with another compound)	-3.08%
C(=NCCN1CCOCC1)=NC1CCCCC1	6.97%
CCC1(CCSC(=N)N)C(=O)NC(=O)NC1=O	-24.7% (active)
[N-]=[N+]=CC(=O)CCC(N)C(=O)O (configuration not stated)	2.68%
O.O.[NH-]C1(C(=O)O)CCCC1.[NH-]C1(C(=O)O)CCCC1.[Ni+2]	1.76%
CC(C)=CC1C(C(=O)OCc2cc3c(cc2Cl)OCO3)C1(C)C (configuration not stated)	1.35%
CCc1ccc(CCN2CCCCC2)nc1	-0.853%
c1nc(N2CC2)c2cnn(C3CCCCO3)c2n1 (configuration not stated)	4.58%
O=C(O)CC1OCC=C2CN3CCC45C6=CC(=O)C(=O)C([N+](=O)[O-])=C6NC4C1C2CC35 (configuration not stated)	13.9%

SMILES	hERG blockade
O=C(c1ccccc1)C1C(c2ccccc2[N+](=O)[O-])N1C1CCCCC1 (configuration not stated)	24.1% (active)
O=P(O)(O)CCP(=O)(O)O	-9.16%
Cc1ccc(OP(=O)(Oc2ccc(C)cc2)N2C=Cc3ccccc3C2C#N)cc1 (configuration not stated)	0.907%
CC(=O)OC1=CC2=CCC3C4CCC(=O)C4(C)CC(=O)C3(S)C2(C)CC1 (configuration not stated)	-3.78%
NNc1c(C(N)=O)c2c(N)ncnc2n1C1OC(CO)C(O)C1O (configuration not stated)	6.28%
CC(CN(C)C)C(C#N)(c1ccccc1)c1ccccc1 (configuration not stated)	3.3%
CC1(C)CCC(C)(C)c2c1ccc(O)c2Cc1c(O)ccc2c1C(C)(C)CCC2(C)C	-7.52%
CN(C)CCCNc1c2c(nc3ccc(Cl)cc13)CCCC2	65.9% (active)
COC(=O)C1c2cc3c(c(O)c2C(O)CC1(C)O)C(=O)c1c(O)cc2c(c1C3=O)OC1OC2(C)C(O)C(N(C)C)C1O (configuration not stated)	18.4%
NC(Cc1ccccc1)P(=O)(O)O (configuration not stated)	1.7%
O=C(O)C1C2c3ccccc3C(c3ccccc32)C1C(=O)NCC1CC1 (configuration not stated)	-8.3%
CSCCC(N)P(C)(=O)O (configuration not stated)	-4.74%
CC(Br)CN(CC(C)Br)c1ccc2c(c1)Cc1ccccc1-2 (configuration not stated)	3.41%
COc1cc(O)c2c(O)c3c(c4c2c1C1(C4)C(C)=CCCC1(C)C)C(O)C1(O)CC(=O)C(C(N)=O)=C(O)C1(O)C3=O (configuration not stated)	24.7% (active)
Nc1ccc(S(=O)(=O)c2ccc(NCN3C(=O)NC(=O)C(=O)C3=O)cc2)cc1	20%
NNc1nncn1N	-1.06%
Oc1cccc2cccnc12	-22.9% (active)
NC(=O)c1ccc(C(=O)Nc2ccc([As](=O)(O)O)cc2)cc1	8.1%
O=C(O)CSCC(=O)O	-1.83%
Oc1ccc(C(O)C2CCCCN2)cc1O (configuration not stated)	1.5%
O=C(O)CC1OCC=C2CN3CCC45c6ccccc6NC4C1C2CC35 (configuration not stated)	-7.07%

SMILES	hERG blockade
Nc1c(C(=O)Nc2ccc([As](=O)(O)O)cc2)cnc2nnnn12	6.38%
N#CCCCC[N+]12CN3CN(CN(C3)C1)C2	6.19%
CC1CCC2(NC1)OC1CC3C4CC=C5CC(O)CCC5(C)C4CCC3(C)C1C2C (configuration not stated)	5.44%
CN(C)CCC(C#N)(c1ccccc1)c1ccccc1	6.53%
COc1cc2c3cc1Oc1c(O)c(OC)cc4c1C(Cc1ccc(cc1)Oc1cc(ccc1O)CC3N(C)CC2)N(C)CC4 (configuration not stated)	38.6% (active)
Cn1c(=O)c2[nH]cnc2n(C)c1=O.[CH2-]C(Cc1cccc2cc(C(=O)O)c(=O)oc12)OC.[Hg+2].[OH-] (configuration not stated)	-6.48%
O=C(CCN1CC2CCC(CC2)C1)c1cccs1	29.2% (active)
O=S(=O)(O)C(=Cc1ccccc1)c1ccccc1 (tested in a mixture with another compound)	-5.32%
O=C(O)C(O)(c1ccc(-c2ccccc2)cc1)c1ccc(-c2ccccc2)cc1	33.6% (active)
O=[As](O)(O)c1ccc(NCc2ccccc2)cc1	-4.95%
Cc1ccc(C2(c3ccc(C)c(O)c3C)CCN(C)CC2)c(C)c1O	21.1% (active)
Nc1nnnn1CCO	-1.1%
C=C(C)c1ccccc1 (tested in a mixture with another compound)	1.7%
CC1(C)N=C(N)N=C(N)N1c1cccc(C(=O)Nc2ccc(S(=O)(=O)F)cc2)c1	24.1% (active)
CCOC(=O)C1C(O)CC2c3ccccc3-c3ccccc3C21 (configuration not stated)	-9.9%
CC12Cc3cnc(-c4ccccc4)nc3CC1CCC1C2CCC2(C)C1CCC2(C)O (configuration not stated)	6.41%
CC12CCC(O)CC1CCC1C2CCC2(C)C(C(=O)CC(O)C(F)(F)F)CCC12 (configuration not stated)	-1.73%
CC(C)c1ccc(C(O)(C(=O)O)c2ccc(C(C)C)cc2)cc1	7.38%
S=P(C1CCCCC1)(C1CCCCC1)C(c1cccnc1)N1CCCC1 (configuration not stated)	1.56%
NCCSC(c1ccccc1)c1ccccc1	21.8% (active)
CC(Br)C(=O)NC(CO)C(=O)O (configuration not stated)	16.5%

SMILES	hERG blockade
CCC1C2Cc3ccc(O)cc3C1(CC)CCN2C (configuration not stated)	1.71%
O=C(O)Cc1ccc([N+](=O)[O-])cc1[N+](=O)[O-]	-15.6%
CCC(O)(C(=O)O)c1cc2n(c(=O)c1CO)Cc1cc3ccccc3nc1-2 (configuration not stated)	-3.09%
c1cc(CCN2CCCCC2)ccn1	-7.49%
CC1=C2C(=O)C3C(CC=C4CC(O)CCC43C)C2CCC12OC1CC(C)CNC1C2C (configuration not stated)	18.8%
O=C(O)c1cccc([As]=[As]c2cccc(C(=O)O)c2)c1 (configuration not stated)	-10.8%
O=c1[nH]cnc2[nH]cc(CN3CCCCC3)c12	1.35%
O=P(O)(O)c1ccccc1 (tested in a mixture with another compound)	-2.7%
ClCC[N+]12CC[N+](CCCl)(CC1)C2 (tested in a mixture with another compound)	11.5%
NC(Cc1cc(Br)c(O)c(Br)c1)C(=O)O (configuration not stated)	9.07%
O=C(O)CC1NCc2cc3ccccc3nc21 (configuration not stated)	-11.4%
CC(C)c1ccc(C(c2c(O)c3ccccc3oc2=O)c2c(O)c3ccccc3oc2=O)cc1	15.3%
O=C(O)C(Cc1cnc[nH]1)N1C(=O)c2ccccc2C1=O (configuration not stated)	14.2%
C[N+]1([O-])C2CCC1CC(OC(=O)C(CO)c1ccccc1)C2 (configuration not stated)	-12.1%
N#CS.N=C=S.N=C=S.[Cu+2].[NH2-].[NH2-].[NH2-].[NH2-].c1ccc2ncccc2c1	6.79%
Nc1nc(N)c(N=Nc2ccc([As](=O)(O)O)cc2)c(=O)[nH]1	13.9%
O=C(O)c1cc(N=Nc2ccc([As](=O)(O)O)cc2)ccc1O	3.08%
CC(=O)OC1CC2(C)C(=CC1C1SCCS1)CCC1C2CCC2(C)C(OC(C)=O)CCC12 (configuration not stated)	4.12%
CCC1(O)C(=O)OCc2c1cc1n(c2=O)Cc2cc3c(NC(=O)CN)cccc3nc2-1 (configuration not stated)	7.93%
